Measurements as given in ChEMBL document CHEMBL1157539, “Thousands of chemical starting points for antimalarial lead identification” (Nature, 2010).
Several values for one entry are separate records, joined by “and”; a condition that tells them apart may be missing. Equal values may be shown once.

What was measured:
Assay type in all cases: functional
Plasmodium falciparum [1] = assay: GSK_TCMDC: Inhibition of Plasmodium falciparum 3D7 in whole red blood cells, using parasite LDH activity as an index of growth. Test compounds present at 2uM
Plasmodium falciparum [2] = assay: GSK_TCMDC: Inhibition of Plasmodium falciparum Dd2 in whole red blood cells, using parasite LDH activity as an index of growth. Test compounds present at 2uM
HepG2 = assay: GSK_TCMDC: Percent inhibition of human HepG2 cell line. Test compounds present at 10uM.

Row | Structure (SMILES) | Inhibition (Plasmodium falciparum [1]) | Inhibition (Plasmodium falciparum [2]) | Inhibition (HepG2)
1 | O=C(Nc1ccc(CN2CCC(c3c[nH]c4ccc(O)cc34)CC2)cc1)c1ccc(-c2ccccc2)cc1 | 100% | 100% | 33%
2 | CCCC(=O)c1c(O)c2ccccc2oc1=O | 93% | 1% | 11%
3 | Cc1[nH]c2ccccc2c1C1=CCN(CCCCC2(C)C(=O)Nc3ccccc32)CC1 (stereo unspecified) | 94% | 89% | 8%
4 | O=C1Nc2cccc3c2C1(CCCCN1CC=C(c2c[nH]c4ncccc24)CC1)CCC3 (stereo unspecified) | 92% | 80% | 11%
5 | CC(Cc1ccc(NC(=O)[C@@H](C)NCCc2cccc(Cl)c2)cc1)NCCc1cccc(Cl)c1.Cl (stereo partly specified) | 99% | 54% | 99%
6 | O=C(/C=C/c1ccc(Cl)c(Cl)c1)NC1CCC(CN2CCC(c3c[nH]c4cc(O)ccc34)CC2)CC1 (stereo unspecified) | 100% | 98% | 18%
7 | Cc1c(C)c2c(c(C)c1O)CC[C@@](C)(C(=O)NC1CCC(CN3CCC(c4c[nH]c5ccccc45)CC3)CC1)O2 (stereo partly specified) | 92% | 57% | 29%
8 | COC(=O)/C=C/c1ccc(CC(C)NCC(O)c2cccc(C(F)(F)F)c2)cc1 (stereo unspecified) | 97% | 96% | 16%
9 | CCCCOC(C(=O)OCC1CCCN1C)(c1ccccc1)c1ccccc1 (stereo unspecified) | 100% | 2% | 3%
10 | CN1CC=C(c2c[nH]c3ccc(OC(=O)c4ccccc4)cc23)C1 | 96% | 97% | 12%
11 | O=C(/C=C/c1ccc(Cl)c(Cl)c1)NCCC1CCC(N2CCC(c3c[nH]c4ccccc34)CC2)CC1 (stereo unspecified) | 100% | 99% | 91%
12 | COc1cccc(CC(C)NCC(O)c2cccc(Cl)c2)c1.Cl (stereo unspecified) | 85% | 76% | 7%
13 | CCN(CC)CCN1C(=O)C(O)(c2ccccc2Cl)c2c1cc(C#N)cc2C(F)(F)F (stereo unspecified) | 88% | 19% | 21%
14 | CN(c1ccc(NC(=O)CCOc2ccccc2)cc1)C1CCN(Cc2cccc(O)c2)CC1.O=C(O)C(F)(F)F | 89% | 0% | 18%
15 | Cc1c(C)c2c(c(C)c1O)CC[C@@](C)(C(=O)N1CCC(CN3CCC(c4c[nH]c5ccccc45)CC3)CC1)O2 | 98% | 90% | 21%
16 | CC[C@H]1CN2CC[C@H]1C[C@H]2[C@H](O)c1cc(-c2ccc(OC(F)(F)F)cc2)nc2ccc(OC)cc12.Cl | 98% | 99% | 24%
17 | CC(=O)N(Cc1ccc(-c2ccc(CNCCc3ccccc3)cc2)cc1)C1CCN(Cc2ccccc2)CC1.O=C(O)C(F)(F)F | 95% | 15% | 45%
18 | O=C(Nc1ccc(Oc2ccccc2)cc1)NC1CCC(CN2CCC(c3c[nH]c4ccccc34)CC2)CC1 (stereo unspecified) | 100% | 97% | 55%
19 | CC(=O)Nc1ccc2[nH]cc(C3CCN(CC4CCC(NC(=O)/C=C/c5ccc(Cl)c(Cl)c5)CC4)CC3)c2c1 (stereo unspecified) | 100% and 90% | 99% and 59% | 10% and 18%
20 | O=C(NC1CCC(CN2CCC(c3c[nH]c4ccccc34)CC2)CC1)c1csc(-c2ccc(C(F)(F)F)cc2Cl)n1 (stereo unspecified) | 99% | 75% | 32%
21 | COc1ccc(C2CNCc3c2cc(OC)c(OC)c3Cl)cc1.Cl (stereo unspecified) | 98% | 3% | 42%
22 | O=C(/C=C/c1ccc(Cl)c(Cl)c1)NCCC1CCC(N2CCC(c3c[nH]c4ccc(O)cc34)CC2)CC1 (stereo unspecified) | 100% | 3% | 19%
23 | Cc1nc(C)c(-c2ccc(Oc3ccc(OC(F)(F)F)cc3)cc2)c(OC(=O)N(CCNC(C)C)C(C)C)c1Br.Cl | 98% | 97% | 35%
24 | Cc1csc(-c2ccc3[nH]cc(C4=CCN(C)CC4)c3c2)n1 | 93% | 78% | 10%
25 | COc1ccc(CCNCc2ccc3nc(N)cc(C)c3c2)cc1 | 100% | 86% | 23%
26 | CC(C)CNCc1cccc(-c2ccc(CN(C(=O)c3cccs3)C3CCN(Cc4ccccc4)CC3)cc2)c1.O=C(O)C(F)(F)F | 85% | 40% | 22%
27 | CN(c1cc(NC(=O)c2cccs2)ccn1)C1CCN(Cc2cccc(F)c2)CC1.O=C(O)C(F)(F)F | 94% | 95% | 0%
